Test results: the supplement of paper PMC8728848
About 410 targets per protein were measured; listed, in parts, are those with the strongest signals and a random draw of the rest.

Legend:
Assay in all cases: glycan array binding signal (z-score within array); higher = stronger binding
Conditions in all cases: glycan notation: IUPAC condensed, linker removed
[1] = biological target: Gal(b1-4)GlcNAc(b1-3)Gal(b1-4)GlcNAc(b1-6)[Gal(b1-3)]GalNAc
In short: (§1)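 Glycan array data came from 3228 arrays in the Consortium for Functional Glycomics database, and only arrays with an available protein sequence were kept. Glycan names were put into IUPAC-condensed notation, and columns mapping to the same glycan were averaged. The binding signal is a within-array Z-score, averaged across arrays of one protein sequence run at different concentrations or buffers and across linkers. A negative Z-score can be read as non-binding.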

[2] = biological target: Gal3S(b1-4)[Fuc(a1-3)]GlcNAc6S
In short: as §1

Gal3S6S(b1-4)GlcNAc6S = biological target: Gal3S6S(b1-4)GlcNAc6S
In short: as §1

Gal6P(b1-4)GlcNAc = biological target: Gal6P(b1-4)GlcNAc
In short: as §1

GalNAc(b1-4)GlcNAc = biological target: GalNAc(b1-4)GlcNAc
In short: as §1

GalNAc4S6S(b1-4)GlcNAc = biological target: GalNAc4S6S(b1-4)GlcNAc
In short: as §1

GalNAc6S(b1-4)GlcNAc = biological target: GalNAc6S(b1-4)GlcNAc
In short: as §1

Glc(b1-4)Glc = biological target: Glc(b1-4)Glc
In short: as §1

[3] = biological target: GlcNAc(a1-4)Gal(b1-4)GlcNAc
In short: as §1

[4] = biological target: GlcNAc(a1-4)Gal(b1-4)GlcNAc(b1-3)Gal(b1-4)GlcNAc(b1-3)Gal(b1-4)GlcNAc
In short: as §1

[5] = biological target: GlcNAc(b1-3)Gal(b1-4)GlcNAc(b1-3)Gal(b1-4)GlcNAc
In short: as §1

[6] = biological target: GlcNAc(b1-3)Gal(b1-4)GlcNAc(b1-3)Gal(b1-4)GlcNAc(b1-2)Man(a1-3)[GlcNAc(b1-3)Gal(b1-4)GlcNAc(b1-3)Gal(b1-4)GlcNAc(b1-2)Man(a1-6)]Man(b1-4)GlcNAc(b1-4)[Fuc(a1-6)]GlcNAc
In short: as §1

[7] = biological target: GlcNAc(b1-6)Gal(b1-4)GlcNAc
In short: as §1

[8] = biological target: GlcNAc6S(b1-3)Gal(b1-4)GlcNAc
In short: as §1

[9] = biological target: Man(a1-2)Man(a1-3)[Man(a1-2)Man(a1-6)]Man
In short: as §1

[10] = biological target: Man(a1-2)Man(a1-6)[Man(a1-3)]Man(a1-6)[Man(a1-2)Man(a1-2)Man(a1-3)]Man
In short: as §1

[11] = biological target: Man(a1-3)[Man(a1-6)]Man(b1-4)GlcNAc(b1-4)[Fuc(a1-6)]GlcNAc
In short: as §1

[12] = biological target: Neu5Ac(a2-3)Gal(b1-3)GalNAc
In short: as §1

[13] = biological target: Neu5Ac(a2-3)Gal(b1-3)GalNAc(b1-4)[Neu5Ac(a2-3)]Gal(b1-4)Glc
In short: as §1

[14] = biological target: Neu5Ac(a2-3)Gal(b1-3)GalNAc(b1-4)[Neu5Ac(a2-8)Neu5Ac(a2-3)]Gal(b1-4)Glc
In short: as §1

[15] = biological target: Neu5Ac(a2-3)Gal(b1-4)GlcNAc(b1-2)Man(a1-3)[Neu5Ac(a2-3)Gal(b1-4)GlcNAc(b1-2)Man(a1-6)]Man(b1-4)GlcNAc(b1-4)[Fuc(a1-6)]GlcNAc
In short: as §1

[16] = biological target: Neu5Ac(a2-3)Gal(b1-4)GlcNAc(b1-3)Gal(b1-4)GlcNAc
In short: as §1

[17] = biological target: Neu5Ac(a2-6)Gal(b1-4)GlcNAc(b1-2)Man
In short: as §1

[18] = biological target: Neu5Ac(a2-6)Gal(b1-4)GlcNAc(b1-2)Man(a1-6)[Man(a1-3)]Man(b1-4)GlcNAc(b1-4)GlcNAc
In short: as §1

[19] = biological target: Neu5Ac(a2-6)Gal(b1-4)GlcNAc(b1-3)Gal(b1-3)GlcNAc
In short: as §1

[20] = biological target: Neu5Ac(a2-6)GalNAc(b1-4)GlcNAc6S
In short: as §1

[21] = biological target: Neu5Ac(a2-8)Neu5Ac(a2-3)Gal(b1-3)GalNAc(b1-4)[Neu5Ac(a2-3)]Gal(b1-4)Glc
In short: as §1

[22] = biological target: Neu5Ac(a2-8)Neu5Ac(a2-8)Neu5Ac(a2-8)Neu5Ac(a2-3)[GalNAc(b1-4)]Gal(b1-4)Glc
In short: as §1

[23] = biological target: Neu5Ac9Ac(a2-3)Gal(b1-3)GlcNAc
In short: as §1

Neu5Gc(a2-6)GalNAc = biological target: Neu5Gc(a2-6)GalNAc
In short: as §1

B1: AT1G80310(18) (Arabidopsis thaliana), Q0WP36 (protein)
chain: METTTTPLLPGDRSRCGWLRRRLRLKNPLSSELSGAVGDLGTFIPIVLTLTLVSNLDLSTTLIFTGFYNIATGLLFDIPMPVQPMKSIAAVAVSESPHLTPSQIAAAGASTAATLLLLGATGAMSFLYNIIPLPVVRGVQLSQGLQFAFTAIKYVRFNYDTATLKPSSSPRIWLGLDGLILALAALLFIILSTGSGNDREAEDGDLAETSSNESQSRRRRLRLLSSIPSALIVFALGLVLCFIRDPSIFKDLKFGPSKFHILRISWDDWKIGFLRAAIPQIPLSVLNSVIAVCKLSNDLFDKELSATTVSISVGVMNLIGCWFGAMPVCHGAGGLAGQYRFGARSGLSVIFLGIGKLIVGLVFGNSFVRILSQFPIGILGVLLLFAGIELAMASKDMNSKEDSFIMLVCAAVSMTGSSAALGFGCGVVLYLLLKLRTLDCSSVTLFSRSSDESQVDSEAAPRDV
glycan array binding signal (z-score) [1]: -0.516
glycan array binding signal (z-score) [2]: -0.286
glycan array binding signal (z-score) (Gal3S6S(b1-4)GlcNAc6S): 0.953
glycan array binding signal (z-score) (Gal6P(b1-4)GlcNAc): 0.119
glycan array binding signal (z-score) (GalNAc(b1-4)GlcNAc): 3.09
glycan array binding signal (z-score) (GalNAc4S6S(b1-4)GlcNAc): 3.56
glycan array binding signal (z-score) (GalNAc6S(b1-4)GlcNAc): 2.89
glycan array binding signal (z-score) (Glc(b1-4)Glc): 1.3
glycan array binding signal (z-score) [3]: -0.622
glycan array binding signal (z-score) [4]: 0.229
glycan array binding signal (z-score) [5]: -0.512
glycan array binding signal (z-score) [6]: 1.31
glycan array binding signal (z-score) [7]: -0.608
glycan array binding signal (z-score) [8]: 0.436
glycan array binding signal (z-score) [9]: -0.796
glycan array binding signal (z-score) [10]: -0.243
glycan array binding signal (z-score) [11]: -0.517
glycan array binding signal (z-score) [12]: 0.654
glycan array binding signal (z-score) [13]: -0.383
glycan array binding signal (z-score) [14]: 4.16
glycan array binding signal (z-score) [15]: -0.895
glycan array binding signal (z-score) [16]: -0.967
glycan array binding signal (z-score) [17]: -0.534
glycan array binding signal (z-score) [18]: -0.892
glycan array binding signal (z-score) [19]: -0.646
glycan array binding signal (z-score) [20]: -0.543
glycan array binding signal (z-score) [21]: -0.86
glycan array binding signal (z-score) [22]: -0.09
glycan array binding signal (z-score) [23]: -0.052
glycan array binding signal (z-score) (Neu5Gc(a2-6)GalNAc): 0.551
